# The list is not random: actives were taken first. Their share in the collection is about 2.8%.
# KDM5B inh: inhibitors of human KDM5B histone demethylase; Q9UGL1; KDM5B demethylase, FDH-coupled NADH fluorescence (FDH is formaldehyde dehydrogenase); Potency, µM (highest dose often 57.7 µM), actives largely listed as inhibitors; actives 2.6% (n = 220,000); further: potency means the concentration at half of the fitted maximal effect; 0% is about no effect; nearly all actives have a fitted effect of over 70% in size
#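 KDM5BΔAP (200 nM final) in 50 mM HEPES pH 7.5, 0.01% Tween-20 was preincubated 10 min at RT with compound over a concentration range. Substrate mix (H3K4me3 12.5 µM, α-KG 25 µM, Fe²⁺, ascorbate, NAD⁺, FDH) was added, and NADH fluorescence change over 30 min gave dose-response curves.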
# IP6K1 inhibitor: IP6K1 kinase inhibition; actives 0.81% (n = 140,000); IP6K1 kinase, ADP-Glo luminescence, 2 h; active compounds read low; activity change, % (series mostly up to about 58 µM); Q92551; in the data active means activity change below about -25%; further: on the % scale 0 is the no-effect control and ±100 the full control effect
#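 ADP-Glo luminescence measures ADP made by human IP6K1 during a 2 h RT reaction with ATP/IP6 (mix at 1.3 mM/130 uM); top library doses 57.5 and 19.1 uM final.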
# IP6K1 inh cnf: confirmation of human IP6K1 inhibitors. shares compounds with IP6K1 inhibitor. recombinant IP6K1 kinase, ADP-Glo luminescence, 2 h. Potency, µM (doses to about 49 µM), inactives show at the top dose activity change, negative = inhibition, hits mostly inhibitors. actives 13% (n = 1,200); further: potency means the concentration at half of the fitted maximal effect; on the % scale 0 is the no-effect control and ±100 the full control effect; nearly all actives have a fitted effect of over 65% in size
# Numbers without * were called inactive; i = inactive; u = inconclusive; x = not tested or not shown. Unless noted, the call rests on the fitted dose curve; in most records, active means well fitted inhibition curve with a large enough effect; inconclusive means small, poorly fitted or top-dose-only effect; inactive means no such curve, though single readings can be large or run the other way.
SMILES,KDM5B inh,IP6K1 inhibitor,others
CC(=O)N1CCCN(c2cc(Cl)nc3ccnn23)CC1,i,30.0,
Cc1ccc2c(n1)sc1c(=O)n(-c3cccc(C(F)(F)F)c3)nnc12,u,-27.5*,IP6K1 inh cnf=-17.1%
COc1ccccc1-c1ccnc(N[C@H]2CO[C@H]3[C@@H]2OC[C@@H]3NS(=O)(=O)c2ccc(NC(C)=O)cc2)n1,i,-5.6,
COc1ccccc1OC1(C(=O)O)CCN(c2ncnc3[nH]ccc23)CC1,i,16.4,
Cc1cccc(CNC(=O)c2cc3n(n2)CC(c2ccc(Cl)cc2)OC3)c1 (stereo not drawn),i,10.1,
Cc1cccc(C)c1NC(=O)Cn1ccn2nc3c(c2c1=O)CCCC3,i,0.7,
CCOc1cc(/C=C(\C#N)C(=O)OC)ccc1OCc1cccc(C(F)(F)F)c1,i,x,
CCC(=O)N1CCC2(CC1)CC(N1CCOCC1)CCO2 (stereo not drawn),i,-20.3,
